Biological target: Ribosomal protein S6 kinase alpha-4 (Homo sapiens) (UniProt O75676);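 note: mean inhibition of MSK2, GSK PKIS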
Settings: at 1 µM

Sequence of Ribosomal protein S6 kinase alpha-4 (Homo sapiens) (O75676 whole entry, looked up): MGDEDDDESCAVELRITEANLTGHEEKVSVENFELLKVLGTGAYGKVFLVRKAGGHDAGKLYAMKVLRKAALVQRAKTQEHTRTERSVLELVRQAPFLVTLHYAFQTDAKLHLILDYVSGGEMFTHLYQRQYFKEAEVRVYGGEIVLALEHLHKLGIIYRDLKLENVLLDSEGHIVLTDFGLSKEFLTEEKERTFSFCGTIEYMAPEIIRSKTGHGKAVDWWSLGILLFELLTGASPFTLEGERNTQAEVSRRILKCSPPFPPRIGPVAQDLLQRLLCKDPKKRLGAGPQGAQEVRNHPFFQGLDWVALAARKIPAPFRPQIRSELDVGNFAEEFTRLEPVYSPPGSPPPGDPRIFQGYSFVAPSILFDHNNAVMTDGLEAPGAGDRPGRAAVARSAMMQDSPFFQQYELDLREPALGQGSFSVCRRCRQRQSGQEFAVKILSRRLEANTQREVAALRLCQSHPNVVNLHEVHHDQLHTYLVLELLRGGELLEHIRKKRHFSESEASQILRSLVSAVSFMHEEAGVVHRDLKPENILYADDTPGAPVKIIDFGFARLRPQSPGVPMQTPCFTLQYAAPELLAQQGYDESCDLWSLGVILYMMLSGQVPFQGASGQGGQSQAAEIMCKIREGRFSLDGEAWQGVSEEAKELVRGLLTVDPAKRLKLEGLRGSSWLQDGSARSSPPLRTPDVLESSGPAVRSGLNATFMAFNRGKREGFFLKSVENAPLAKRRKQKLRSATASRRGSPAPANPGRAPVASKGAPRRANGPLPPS

**Q.** Which inhibition does the source give for `CN(C)CCCn1c(-c2nonc2N)nc2cnccc21` here?
**A.** 13.9%

**Q.** For `CN(c1ccc(NC(=O)Nc2ccc(OC(F)(F)F)cc2)cc1)c1ccnc(Nc2cccc(S(N)(=O)=O)c2)n1`, which inhibition is on record?
**A.** 4.78%

**Q.** For `O=C(Nc1ccc(Oc2ccc3[nH]c(NC(=O)c4ccco4)nc3c2)cc1)Nc1cc(C(F)(F)F)ccc1F`, which inhibition is on record?
**A.** 5.67%

**Q.** `c1ccc(Cc2nc3ccc(Nc4ncnc5ccccc45)cc3[nH]2)cc1` was tested. Which inhibition did it give?
**A.** 2.83%

**Q.** For `C[C@@H](Oc1cc(-n2cnc3ccc(OCC4CCN(C)CC4)cc32)sc1C(N)=O)c1ccccc1C(F)(F)F`, which inhibition is on record?
**A.** 2.52%

**Q.** Which inhibition does the source give for `Nc1nccc(-c2c(-c3ccc(F)cc3)nn3cc(C(F)(F)F)ccc23)n1` here?
**A.** -1.94%

**Q.** With `NC(=O)c1cccc(Nc2nccc(Nc3cccc(F)c3)n2)c1` as the compound, how does the inhibition read?
**A.** 1.21%

**Q.** Which inhibition does the source give for `Nc1nccc(C#Cc2cncnc2Nc2ccc(OCc3cccc(F)c3)c(Cl)c2)n1` here?
**A.** 4.41%

**Q.** Which inhibition does the source give for `NC(=O)c1sc(-n2cnc3ccccc32)cc1OCc1ccccc1Br` here?
**A.** 4.72%

**Q.** For `CN(C)c1cc2c(Nc3ccc4c(cnn4Cc4ccccc4)c3)ncnc2cn1`, which inhibition is on record?
**A.** 6.24%

**Q.** Which inhibition does the source give for `NS(=O)(=O)c1ccc(-c2cc3ccncc3cc2OCc2ccccc2)cc1` here?
**A.** 2.64%

**Q.** `Nc1ccc(C#Cc2cncnc2Nc2ccc(OCc3cccc(F)c3)c(Cl)c2)cc1` was tested. Which inhibition did it give?
**A.** 3.14%

**Q.** How did the inhibition turn out when `FC(F)(F)c1ccc(-c2nn3ncccc3c2-c2ccnc(Nc3ccc4c(c3)OCCO4)n2)cc1` was run?
**A.** 6.41%

**Q.** For `Cc1cc(-c2ccccn2)cc(C)c1/C=C/c1cncc(-c2nn[nH]n2)c1`, which inhibition is on record?
**A.** 1.78%

**Q.** `CCn1c(-c2nonc2N)nc2c(C#CC(C)(C)O)nc(OCCNC)cc21` was tested. Which inhibition did it give?
**A.** 9.93%

**Q.** With `Oc1cccc(-c2nc(-c3ccccc3)[nH]c2-c2ccncc2)c1` as the compound, how does the inhibition read?
**A.** 3.89%

**Q.** `C[C@@H](Oc1cc(-n2cnc3ccc(OC[C@@H](O)CO)cc32)sc1C(N)=O)c1ccccc1Cl` was tested. Which inhibition did it give?
**A.** 1.7%

**Q.** For `OCc1ccc(-c2nc(-c3ccccn3)c(-c3ccc4c(c3)OCO4)[nH]2)cc1`, which inhibition is on record?
**A.** 3.89%

**Q.** Which inhibition does the source give for `Cc1ccc(NC(=O)CC2CC2)cc1-c1ccc(C(=O)NCC2CC2)cc1` here?
**A.** 2.4%

**Q.** `COc1ccc(-c2nn3ncccc3c2-c2ccnc(Nc3cccc(C(F)(F)F)c3)n2)cc1` was tested. Which inhibition did it give?
**A.** 1.73%

**Q.** `Cc1ccc2c(c1)/C(=N/Nc1ccc(S(N)(=O)=O)cc1)C(=O)N2` was tested. Which inhibition did it give?
**A.** 2.32%

**Q.** For `COc1cc(/C=N/Nc2ncnc3c2cnn3C(C)C)ccc1O`, which inhibition is on record?
**A.** 1.83%

**Q.** For `NS(=O)(=O)c1ccc(NC=C2C(=O)Nc3ccc4ncsc4c32)cc1`, which inhibition is on record?
**A.** 63.9%

**Q.** `COc1cc(Nc2nccc(-c3cnn4ncccc34)n2)cc(OC)c1` was tested. Which inhibition did it give?
**A.** 15.7%

**Q.** For `CCS(=O)(=O)c1ccc(OC)c(Nc2nccc(N(C)c3ccc4c(C)n[nH]c4c3)n2)c1`, which inhibition is on record?
**A.** 0.35%

**Q.** With `Cc1ccc(Nc2ccnc(Nc3cccc(C(N)=O)c3)n2)cc1O` as the compound, how does the inhibition read?
**A.** 4.49%

**Q.** `CS(=O)(=O)Nc1cccc(-c2ccc3c(NC(=O)C4CC4)n[nH]c3c2)c1` was tested. Which inhibition did it give?
**A.** 2.85%

**Q.** With `NS(=O)(=O)c1ccc(Nc2cc(-c3cccc(O)c3)n[nH]2)cc1` as the compound, how does the inhibition read?
**A.** 9.16%

**Q.** For `COC(=O)c1cncc(/C=C/c2c(C)cc(O)cc2C)c1`, which inhibition is on record?
**A.** 3.67%

**Q.** Which inhibition does the source give for `COc1cc2ncnc(Nc3ccc(C)c(O)c3)c2cc1OC` here?
**A.** 2.32%

**Q.** With `COC(=O)Nc1nc2cc(Oc3ccc(NC(=O)Nc4cccc(Br)c4)cc3)ccc2[nH]1` as the compound, how does the inhibition read?
**A.** 2.39%

**Q.** For `[O-][S+]1CCN(Cc2ccc(-c3ccc4ncnc(Nc5ccc(OCc6ccccc6)c(Cl)c5)c4c3)o2)CC1`, which inhibition is on record?
**A.** 0.11%

**Q.** With `COc1cc2ncn(-c3cc(OCc4ccccc4S(C)(=O)=O)c(C#N)s3)c2cc1OC` as the compound, how does the inhibition read?
**A.** 10%

Biological target: Ribosomal protein S6 kinase beta-1 (Homo sapiens) (UniProt P23443);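 note: reported value is the mean inhibition of p70S6K1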
Settings: at 0.1 µM

Sequence of Ribosomal protein S6 kinase beta-1 (Homo sapiens) (P23443 whole entry, looked up): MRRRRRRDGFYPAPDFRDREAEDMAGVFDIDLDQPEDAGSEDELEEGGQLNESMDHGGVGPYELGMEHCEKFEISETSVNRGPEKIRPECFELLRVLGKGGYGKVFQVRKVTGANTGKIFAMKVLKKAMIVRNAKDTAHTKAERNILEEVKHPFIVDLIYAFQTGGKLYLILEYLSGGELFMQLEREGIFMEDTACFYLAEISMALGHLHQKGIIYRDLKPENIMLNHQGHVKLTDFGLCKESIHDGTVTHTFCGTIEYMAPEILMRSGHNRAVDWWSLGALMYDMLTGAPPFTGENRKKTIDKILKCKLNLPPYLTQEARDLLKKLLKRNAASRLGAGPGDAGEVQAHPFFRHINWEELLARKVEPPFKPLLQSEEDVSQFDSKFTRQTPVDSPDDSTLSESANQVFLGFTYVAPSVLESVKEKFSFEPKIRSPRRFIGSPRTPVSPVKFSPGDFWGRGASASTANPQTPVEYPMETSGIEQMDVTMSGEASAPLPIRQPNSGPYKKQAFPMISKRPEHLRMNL

**Q.** With `CN(C)CCCn1c(-c2nonc2N)nc2cnccc21` as the compound, how does the inhibition read?
**A.** 2.39%

**Q.** For `CN(c1ccc(NC(=O)Nc2ccc(OC(F)(F)F)cc2)cc1)c1ccnc(Nc2cccc(S(N)(=O)=O)c2)n1`, which inhibition is on record?
**A.** -0.25%

**Q.** `O=C(Nc1ccc(Oc2ccc3[nH]c(NC(=O)c4ccco4)nc3c2)cc1)Nc1cc(C(F)(F)F)ccc1F` was tested. Which inhibition did it give?
**A.** 14.2%

**Q.** With `c1ccc(Cc2nc3ccc(Nc4ncnc5ccccc45)cc3[nH]2)cc1` as the compound, how does the inhibition read?
**A.** 0.76%

**Q.** For `C[C@@H](Oc1cc(-n2cnc3ccc(OCC4CCN(C)CC4)cc32)sc1C(N)=O)c1ccccc1C(F)(F)F`, which inhibition is on record?
**A.** 0.24%

**Q.** For `Nc1nccc(-c2c(-c3ccc(F)cc3)nn3cc(C(F)(F)F)ccc23)n1`, which inhibition is on record?
**A.** -0.77%

**Q.** Which inhibition does the source give for `NC(=O)c1cccc(Nc2nccc(Nc3cccc(F)c3)n2)c1` here?
**A.** 0.38%

**Q.** How did the inhibition turn out when `Nc1nccc(C#Cc2cncnc2Nc2ccc(OCc3cccc(F)c3)c(Cl)c2)n1` was run?
**A.** 1.09%

**Q.** Which inhibition does the source give for `NC(=O)c1sc(-n2cnc3ccccc32)cc1OCc1ccccc1Br` here?
**A.** 1.52%

**Q.** Which inhibition does the source give for `CN(C)c1cc2c(Nc3ccc4c(cnn4Cc4ccccc4)c3)ncnc2cn1` here?
**A.** 2.01%

**Q.** `NS(=O)(=O)c1ccc(-c2cc3ccncc3cc2OCc2ccccc2)cc1` was tested. Which inhibition did it give?
**A.** 1.3%

**Q.** Which inhibition does the source give for `Nc1ccc(C#Cc2cncnc2Nc2ccc(OCc3cccc(F)c3)c(Cl)c2)cc1` here?
**A.** 0.9%

**Q.** For `FC(F)(F)c1ccc(-c2nn3ncccc3c2-c2ccnc(Nc3ccc4c(c3)OCCO4)n2)cc1`, which inhibition is on record?
**A.** 1.5%

**Q.** Which inhibition does the source give for `Cc1cc(-c2ccccn2)cc(C)c1/C=C/c1cncc(-c2nn[nH]n2)c1` here?
**A.** 0.44%

**Q.** How did the inhibition turn out when `CCn1c(-c2nonc2N)nc2c(C#CC(C)(C)O)nc(OCCNC)cc21` was run?
**A.** 3.31%

**Q.** `Oc1cccc(-c2nc(-c3ccccc3)[nH]c2-c2ccncc2)c1` was tested. Which inhibition did it give?
**A.** 1.55%

**Q.** With `C[C@@H](Oc1cc(-n2cnc3ccc(OC[C@@H](O)CO)cc32)sc1C(N)=O)c1ccccc1Cl` as the compound, how does the inhibition read?
**A.** 0.75%

**Q.** `OCc1ccc(-c2nc(-c3ccccn3)c(-c3ccc4c(c3)OCO4)[nH]2)cc1` was tested. Which inhibition did it give?
**A.** 2.09%

**Q.** For `Cc1ccc(NC(=O)CC2CC2)cc1-c1ccc(C(=O)NCC2CC2)cc1`, which inhibition is on record?
**A.** 1.73%

**Q.** How did the inhibition turn out when `COc1ccc(-c2nn3ncccc3c2-c2ccnc(Nc3cccc(C(F)(F)F)c3)n2)cc1` was run?
**A.** 1.77%

**Q.** `Cc1ccc2c(c1)/C(=N/Nc1ccc(S(N)(=O)=O)cc1)C(=O)N2` was tested. Which inhibition did it give?
**A.** 0.52%

**Q.** With `COc1cc(/C=N/Nc2ncnc3c2cnn3C(C)C)ccc1O` as the compound, how does the inhibition read?
**A.** 1.17%

**Q.** `NS(=O)(=O)c1ccc(NC=C2C(=O)Nc3ccc4ncsc4c32)cc1` was tested. Which inhibition did it give?
**A.** 5.33%

**Q.** Which inhibition does the source give for `COc1cc(Nc2nccc(-c3cnn4ncccc34)n2)cc(OC)c1` here?
**A.** 1.87%

**Q.** How did the inhibition turn out when `CCS(=O)(=O)c1ccc(OC)c(Nc2nccc(N(C)c3ccc4c(C)n[nH]c4c3)n2)c1` was run?
**A.** 0.02%

**Q.** How did the inhibition turn out when `Cc1ccc(Nc2ccnc(Nc3cccc(C(N)=O)c3)n2)cc1O` was run?
**A.** 1.61%

**Q.** For `CS(=O)(=O)Nc1cccc(-c2ccc3c(NC(=O)C4CC4)n[nH]c3c2)c1`, which inhibition is on record?
**A.** 1.15%

**Q.** How did the inhibition turn out when `NS(=O)(=O)c1ccc(Nc2cc(-c3cccc(O)c3)n[nH]2)cc1` was run?
**A.** 0.39%

**Q.** With `COC(=O)c1cncc(/C=C/c2c(C)cc(O)cc2C)c1` as the compound, how does the inhibition read?
**A.** 1.37%

**Q.** With `COc1cc2ncnc(Nc3ccc(C)c(O)c3)c2cc1OC` as the compound, how does the inhibition read?
**A.** 3.34%

**Q.** For `COC(=O)Nc1nc2cc(Oc3ccc(NC(=O)Nc4cccc(Br)c4)cc3)ccc2[nH]1`, which inhibition is on record?
**A.** 2%

**Q.** Which inhibition does the source give for `[O-][S+]1CCN(Cc2ccc(-c3ccc4ncnc(Nc5ccc(OCc6ccccc6)c(Cl)c5)c4c3)o2)CC1` here?
**A.** -1.26%

**Q.** `COc1cc2ncn(-c3cc(OCc4ccccc4S(C)(=O)=O)c(C#N)s3)c2cc1OC` was tested. Which inhibition did it give?
**A.** 3.14%
